Mtb betalactam = beta-lactam sensitization of Mtb H37Rv, H37Rv. M. tuberculosis H37Rv growth with meropenem, percent inhibition. inhibition, % at 25 µM. 0.27% of 330,000 active; call rule not given here;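 further: growth measured after seven days incubation then overnight dye step; 0% = bacteria only wells and 100% = bacteria with antibiotic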
GDH-TPI inh = GDH-TPI coupling enzyme inhibitors, primary screen, artefact control for M. tuberculosis FBA inhibitor project, biochemical, absorbance, full deck | GDH-TPI coupled enzyme counterscreen, NADH absorbance | inhibition, % at 4.8 µM | 1.2% of 360,000 active; in the data active means inhibition above about 30%;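 further: 0% = DMSO wells and 100% = wells lacking the enzyme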
Rv3671c protease = Rv3671c serine protease inhibitors, primary screen, biochemical, fluorescence polarization, M. tuberculosis H37Rv. P9WHR9. inhibition, % at 5.96 µM. 0.048% of 320,000 active. AID 2606, 2010; in the data active means inhibition above about 38%;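 further: extracellular domain of Rv3671c used as enzyme; 0% = enzyme with DMSO and 100% = no enzyme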
Target sequence (P9WHR9 whole entry, looked up, the tested form may be a part): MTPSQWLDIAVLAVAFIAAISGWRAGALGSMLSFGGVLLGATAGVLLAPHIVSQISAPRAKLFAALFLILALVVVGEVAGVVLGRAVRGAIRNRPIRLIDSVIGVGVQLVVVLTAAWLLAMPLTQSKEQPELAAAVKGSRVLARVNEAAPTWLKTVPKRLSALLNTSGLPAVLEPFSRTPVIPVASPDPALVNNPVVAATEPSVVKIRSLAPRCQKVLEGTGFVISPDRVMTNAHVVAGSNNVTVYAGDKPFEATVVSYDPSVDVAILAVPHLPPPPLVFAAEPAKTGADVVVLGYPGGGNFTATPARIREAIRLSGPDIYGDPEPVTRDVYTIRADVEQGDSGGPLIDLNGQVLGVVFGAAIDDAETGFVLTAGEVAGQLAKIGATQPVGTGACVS
FBA Mtb inh = Mtb FBA enzyme inhibitors, primary screen, biochemical, fluorescence, strain H37Rv; inhibition, % at 1 µM; AID 588726, 2011; Fructose-bisphosphate aldolase (Mycobacterium tuberculosis (strain ATCC 25618 / H37Rv)), …; 2.3% of 360,000 active; purified M. tuberculosis FBA, fluorescence read-out; in the data active means inhibition above about 27%;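 further: 0% = vehicle and 100% = reference inhibitor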
Mtb UGM inh = M. tuberculosis UGM enzyme inhibitors, primary screen, biochemical, fluorescence polarization, single point; inhibition, % at 10 µM; UDP-galactopyranose mutase (Mycobacterium tuberculosis (strain ATCC 25618 / H37Rv)), …; purified UGM, fluorescence polarization probe displacement; 0.06% of 320,000 active; in the data active means inhibition above about 10%, passing the limit was not always enough; inconclusive means no clear call, values can overlap the other calls
SSB-PriA inh = inhibitors of Klebsiella pneumoniae PriA binding to SSB C-terminal tail, primary screen, biochemical, AlphaScreen | PriA–SSB C-terminal tail interaction (Klebsiella pneumoniae) | AlphaScreen SSBct-PriA binding, biotinylated peptide | inhibition, % at 33 µM | 0.6% of 430,000 active | AID 1272365, 2023; in the data active means inhibition mostly above about 37%, no sharp cut-off; inactive means mostly below about 20%;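 further: plate controls were negative control peptide for no effect and reference peptide for full effect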
* = called active by the depositor; i = inactive; ? = inconclusive; . = no result given; + = active, no number. Rows were chosen to be rich in hits. Some 3.2% of all compounds tested hit in one or more screens of this group.

SMILES	Mtb betalactam	GDH-TPI inh	Rv3671c protease	FBA Mtb inh	Mtb UGM inh	SSB-PriA inh
Cc1ccc(C(=O)N/N=C/c2ccc(-c3ccc(Cl)c(Cl)c3)o2)cn1	.	.	.	.	.	i
CN1CCc2c(sc3nc(SCC(N)=O)n(-c4ccc(Cl)cc4)c(=O)c23)C1	-2	32*	-9	10	-1	-3
O=C(Nc1cccc2ncccc12)c1ccc(F)cc1	-6	-5	0	-2	-3	1
CC/C(C)=N/Nc1ccc(S(=O)(=O)N2CCCC2)cc1[N+](=O)[O-]	-7	1	-9	1	0	.
COc1cc2cc(C(=O)NN=Cc3ccc(F)cc3)[nH]c2cc1OC	.	.	.	.	.	2
COc1cc(F)cc(-c2ccc3c(c2)c(C#Cc2ccsc2)c(-c2cc(OC)cc(OC)c2)n3C)c1	-10	31*	-2	14	3	-40
COc1ccc(S(=O)(=O)NCCNc2cc(-n3cccc3)ncn2)cc1Cl	.	.	.	.	.	10
O=[N+]([O-])c1cc(S(=O)(=O)c2ccc(N3CCCCC3)c([N+](=O)[O-])c2)ccc1N1CCCCC1	-2	25	-8	0	.	42*
COc1ccc(N=Nc2c(N)nn(C)c2N)cc1	.	60*	.	-5	.	-5
COCCCn1c(N)c(C(=O)OC(C)COC)c2nc3ccccc3nc21 (stereo not given)	0	16	-7	+	3	-9
O=C(N/N=C/c1ccc2c(c1)OCO2)c1ccccn1	95	41*	-5	-2	0	.
CCOc1ccc(C=NNC(=O)c2nnn(-c3nonc3N)c2CN(C)C2CCCCC2)cc1	.	.	.	.	.	2
CCCCOC(=O)c1cc(-c2ccc(/C=N/n3cnnc3)o2)ccc1Cl	6	31*	-4	1	-3	.
COc1ccc(OC)c(NC(=O)C(=O)NC[C@@H](c2ccco2)N(C)C)c1	.	.	.	.	.	-3
COC(=O)c1cc2c(-c3ccccc3)c(C)c3ccccn3c-2c1C(=O)OC	81	19	4	-2	4	66*
O=C(CSc1n[nH]c(=O)c2cc(-c3ccc(F)cc3)nn12)NCc1ccc(F)cc1	.	.	.	.	.	-5
CNc1cncc(-c2ccccc2NC(C)=O)n1	.	12	.	19	.	.
CC(=O)N(Cc1ccccc1)c1ncc2c(n1)c(=O)c(C#N)c1ccccn12	3	22	-15	7	2	48*
CC(=O)Nc1nc(-c2ccccc2)cc(-c2ccco2)c1C#N	0	16	-2	+	1	-16
O=C(c1ccccc1Cl)N1CC(c2nc(-c3cccs3)no2)C1	.	.	.	.	.	-1
CC(=O)C1=C(O)C(=O)N(c2ccc(O)cc2)C1c1ccc(F)cc1 (stereo not given)	-4	11	1	0	0	-9
CN(C)CCNC(=O)c1cccc2ccc(-c3ccc(-c4ccccc4)cc3)nc12	.	10	.	58*	.	24
CN(Cc1ccccc1)c1ccc(S(=O)(=O)N2CCC(C(=O)O)CC2)cc1[N+](=O)[O-]	3	1	6	+	1	2
CCCCN(C)S(=O)(=O)c1ccc(C(=O)Nc2nnc(Cc3cccs3)o2)cc1	.	.	.	.	.	58*
O=C(CSc1cccc2cccnc12)Nc1ccc(/C=C/c2ccccc2)cc1	.	.	.	.	.	50
SMILES	Mtb betalactam	GDH-TPI inh	Rv3671c protease	FBA Mtb inh	Mtb UGM inh	SSB-PriA inh
Cc1ccn2c(C(=O)N/N=C/c3ccc(Cl)cc3)c(C)nc2c1	.	10	.	2	.	.
O=C(c1ccc(-n2cccc2)cc1)N1CCN(c2cc(C(F)(F)F)ncn2)CC1	.	.	.	.	.	-2
Cc1cc(N2CCOCC2)nc2ccc(NC(=O)CCC(=O)N3CCN(c4ccccc4)CC3)cc12	1	1	12	14	2	-12
Cc1ccc(C(=O)Nc2nc(-c3ccccn3)cs2)cc1S(=O)(=O)N1CCCCC1	.	.	.	.	.	65*
O=S(=O)(Nc1cnc2ccnn2c1)N1CCCC1	.	.	.	.	.	-3
COc1ccc(N=CC2=C(O)c3ccccc3C2=O)c(OC)c1	1	7	1	19	-2	27
C=CC(=O)Nc1cccc(Oc2ccnc(Nc3ccc(N4CCN(C)CC4)cc3)n2)c1	.	2	.	-1	.	61*
COc1ccc(C2=CC(c3ccco3)n3ncnc3N2)cc1 (stereo not given)	.	15	.	71*	.	-12
CCc1cccc(-n2ccn(Cc3cc(C)ccc3C)c(=O)c2=O)c1	.	.	.	.	.	-7
O=C(NN=Cc1c[nH]c2ccccc12)c1cc(-c2cccc3ccccc23)n[nH]1	.	.	.	.	.	-11
COCc1c(C(=O)NN=C(C)c2ccc(OCc3ccccc3)cc2)nnn1-c1nonc1N	.	.	.	.	.	-11
O=c1c2ccccc2nc(/C=C/c2ccccc2)n1-c1ccc(O)cc1	100	19	-28	6	1	-8
COc1cccc(NC(=O)NCC(O)c2ccc(C(F)(F)F)cc2)c1OC (stereo not given)	.	.	.	.	.	0
NC(=O)NN=Cc1ccc(OCc2cccc(Cl)c2)cc1	.	.	.	.	.	-7
COc1ccc(-n2c(O)c(/C=C3\C=Nc4ccc(Br)cc43)c(=O)[nH]c2=O)cc1	9	-6	-14	3	41*	.
COc1ccc(NC(=O)CSc2nc3ccccc3n2-c2ccccc2)c([N+](=O)[O-])c1	-2	4	-3	0	0	42*
COc1ccc(C(=O)NN=Cc2cccc3cccnc23)cc1	.	.	.	.	.	80*
O=[N+]([O-])c1ccc2nc(-c3ccc(Cl)cc3)n(OCc3ccccc3)c2c1	5	34*	5	-1	0	4
c1ccc(-c2n[nH]c(-c3ccccn3)n2)cc1	99	7	-1	0	-2	42*
Cc1ccc(Sc2nccn3c(=O)n(CC(=O)Nc4ccc(C)cc4Br)nc23)c(C)c1	.	.	.	.	.	-7
COc1ccc(-c2cc3nc(CCl)[nH]c(=O)c3s2)cc1	99	19	-17	160*	5	-13
COc1ccc(-c2cc(=Nc3ccc(C(=O)O)cc3)c3cc(C)ccc3o2)cc1	12	9	-14	+	4	-6
O=[N+]([O-])c1nn(-c2ccc3c(c2)OCCO3)n(O)c1=NC1CCCCC1	87	19	-1	-4	3	13
Cc1c(Cl)cccc1-c1ccc(/C=N/n2cnnc2)o1	54	33*	-3	2	1	.
COc1ccc(-c2cc(=NCCCCCC(=O)O)c3cc(C)ccc3o2)cc1	.	50*	.	.	.	1
SMILES	Mtb betalactam	GDH-TPI inh	Rv3671c protease	FBA Mtb inh	Mtb UGM inh	SSB-PriA inh
O=C(C=Cc1ccccc1)c1c[nH]c2ccccc2c1=O	.	38*	.	-2	.	-4
COc1ccc(C=Nc2c(-c3ccc(OC)cc3)nc3n2CCS3)cc1	.	.	.	.	.	56*
CCOc1ccc2[nH]c(C(=O)N/N=C/c3ccc(OC)cc3)cc2c1	6	55*	.	7	2	.
CC(C)(C)OC(=O)N(CCc1ccccc1)Cc1ccc(OCc2cccc(NC(=O)/C=C/c3ccccc3)c2)cc1	.	36*	.	2	.	-13
O=C(c1cccs1)N1CCc2ccc(NS(=O)(=O)C3CCCCC3)cc21	.	.	.	.	.	-13
COC(=O)c1cc2c(ccc3ccccc32)oc1=O	99	20	6	+	-4	-6

Source: PubChem
